# Laboratory results: the supplement of paper PMC10338343
# ± gives the standard deviation. Over roughly 6,600 sequences, “pre-steady-state target cleavage rate” has its median near 0.07; the highest 2% begin near 0.72. This excerpt belongs to a sample that is enriched for the highest values.
# Test system: MIWI (PIWIL1) piRISC loaded with Kctd7 piRNA (30 nt)
# Experiment: pre-steady-state target cleavage rate (min^-1); MIWI and MILI are mouse PIWI proteins and EfPiwi is from a freshwater sponge; tags in brackets are library labels; higher = faster piRNA-guided slicing of the target
# Conditions: guide: Kctd7 piRNA 5'p-UGUUAAUCUCUCAGAGAAGGUGACAGUGAU; auxiliary factor: 500 nM mouse GTSF1
# How it was run: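 The pre-steady-state cleavage rate was derived from a burst-and-steady-state fit of Cleave-'n-Seq data. For these assays, 1 nM active affinity-purified piRISC loaded with a single synthetic guide was mixed with […] a transcribed, DNA-blocked target RNA library in HEPES–potassium acetate buffer at 33 °C, with or without 500 nM GTSF1 partner protein, for 0–8 or 0–960 min. Sequencing counts of uncleaved targets were normalised to depth and to weakly complementary targets, and k3 was capped at 0.0001 min^-1 after three trials were pooled.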
# 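Further: 1 nM active piRISC with 0.1 nM target library at 33 °C single turnover.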
row,Sequence,pre-steady-state target cleavage rate
1,UAGUGACACACCUUCUCAGAGAGAUUAAGA,0.0233 ± 0.0077
2,UACCUGUCACCUUCUCUGAGAGAUUAACA,0.773 ± 0.051
3,UAGUGACAGUCCUUACUCUGAGAGAUUAACA,0.0326 ± 0.0043
4,UAGACUGUCACCUUCUCUGAGAGAUUUACA,0.369 ± 0.049
5,AUCACUGUCACCUUCACUGAGUGAUUAACA,0.0332 ± 0.007
6,UAGUGACACACCUUCACUGAGAGAAUAACA,0.0335 ± 0.0091
7,AUGCACUGUCACCUUCUCUGAGAGAUUAACA,0.775 ± 0.056
8,UAGUGACACACCUUCUCUGAUAGAUUAACA,0.714 ± 0.054
9,UAGAGUGUCACCUUCUCUGAGAGAUUAACA,0.72 ± 0.035
10,AUCACUGUCACCUUCUCUGAGAGUAAAACA,0.125 ± 0.024
11,UACAGUGUCACCUUCUCUGAGUGAUUAACA,0.0377 ± 0.0077
12,UUCACUGUCACCUUCUCUGAGAGUUUUACA,0.559 ± 0.12
13,UAGUGACAGUGCCUUCUCUGAGAGAUUAACA,0.356 ± 0.034
14,UAGUGUCUCAGCUUCUCUGAGAGAUUAACA,0.437 ± 0.031
15,UACACUGUCACCUUCUCCGAGAGAUUAACA,0.351 ± 0.051
16,UUCACUGUCACGUUCUCUCAGAGAUUAACA,0.0729 ± 0.0078
17,UACACUGUCACCUUCUCUGAGGGAUUAACA,0.611 ± 0.033
18,AUGACUGUCACCUUCUCUGAGAGAUUAAGA,0.205 ± 0.028
19,UACACAGUCACCAUCUCUGAGAGAUUAACA,0.833 ± 0.045
20,UAGUGACUGCACCUUCUCUGAGAGAUUAACA,0.77 ± 0.05
21,AUCACUGUCAGCUUCUCUGUGAGAUUAACA,0.237 ± 0.013
22,UAGACUGUCACCUUCUCUGUGAGAUUUUGA,0.0048 ± 0.0033
23,AUCACUGCUCACCUUCUCUGAGAGAUUAACA,0.8 ± 0.051
24,UAGACUGUCAACCUUCUCUGAGAGAUUAACA,0.282 ± 0.023

row,Sequence,pre-steady-state target cleavage rate
1,UACACUGUGACCUUGUCUGAGAGAUUAACA,0.0711 ± 0.013
2,UAGUGACACACCUUCACUGAGAGAUAAACA,0.112 ± 0.022
3,UUCACUGUCACCUUCUCUGAGUAGAUUAACA,0.0213 ± 0.0063
4,AUCACUGUCACCUCCUCUGAGAGAUUAACA,0.802 ± 0.033
5,AUCACUGUCACCUUCCCUGAGAGAUUAACA,0.449 ± 0.064
6,UAGACUGUCACGCUUCUCUGAGAGAUUAACA,0.563 ± 0.029
7,AUCACAGUCACCAUCUCUGAGAGAUUAACA,0.771 ± 0.036
8,UAGUGACUCACCAUCUCUGAGAGUUUAACA,0.173 ± 0.035
9,UAGACUGUCACCUUCUCUGAGGAUUAACA,0.00433 ± 0.0033
10,UUACACUGUCACCUUCUCUGAGAGAUUAACA,0.769 ± 0.044
11,UACACUGAGACCUUCUCUGAGAGAUAUUGA,0.0195 ± 0.0074
12,UAGUCUGUCACCUUCACUGAGAGAUUAACA,0.39 ± 0.02
13,AUGAGUGUCACCUUCUCUGAGAGAUUAACA,0.706 ± 0.032
14,AACACUGUCACCAUCUCUGAGAGAUUAACA,0.77 ± 0.035
15,UAGUGACAGUGCUUCGCUGAGAGAUUAACA,0.00389 ± 0.0031
16,UAGUCUAGUCACCUUCUCUGAGAGAUUAACA,0.67 ± 0.035
17,UUCACUGUCACCAUCUCUGAGAGAUUAACA,0.738 ± 0.029
18,UAGACUCACACCUUCUCUGAGAGAUAUUGA,0.0233 ± 0.0066
19,AUCAGUGUCACCUUGUCUGAGAGAUUAACA,0.209 ± 0.029
20,UAGUGACUCACCUUCUUUGAGAGAUUAACA,0.196 ± 0.021
21,UUGCACUGUCACCUUCUCUGAGAGAUUAACA,0.781 ± 0.045
22,UACACUGUCAGCUUCUCUGAGAGAUUAACA,0.655 ± 0.027
23,UAGUGACAGUGCUUCUCUGAGAGUUUAACA,0.00896 ± 0.0024
24,UAGUGACAGUCCUUCUCUGAGACAUUAACA,0.0121 ± 0.0033

row,Sequence,pre-steady-state target cleavage rate
1,UAGUGACAGACCUUCCUCUGAGAGAUUAACA,0.0189 ± 0.004
2,UAGUGUGUCAGCUUCUCUGAGAGAUUAAGA,0.0938 ± 0.015
3,UUGACUGUCACCAUCUCUGAGAGAUUAACA,0.756 ± 0.044
4,UACGCUGUCACCUUCUCUGAGAGAUUAACA,0.745 ± 0.038
5,UUCACAGUCACCUUCUCUGAGAGAUUAACA,0.656 ± 0.027
6,UAGUCUGUCACCUUCUCUGAGAGUUUAACA,0.365 ± 0.053
7,UAGUGAGUCACCUUCACUGAGAGAUUUACA,0.203 ± 0.036
8,UUUCACUGUCACCUUCUCUGAGAGAUUAACA,0.415 ± 0.04
9,AUCCUGUCACCUUCUCUGAGAGAUUAACA,0.744 ± 0.052
10,UUCACAGUCACGUUCUCUGAGAGAUUAACA,0.685 ± 0.027
11,UACUCUGUCACCUUCUCUGAGAGUUUAACA,0.781 ± 0.098
12,UAGUCUGUCACCUUCUCUGAGAGAUAUUCA,0.211 ± 0.045
13,AUAACUGUCACCUUCUCUGAGAGAUUAACA,0.675 ± 0.03
14,UAGUGACUCUGCUUCUCUGAGAGAUUAACA,0.00843 ± 0.0019
15,UACACUGACACCUUCUCUGAGAGAUUUUGA,0.0697 ± 0.019
16,UAGUGUGUCACCUACUCUCAGAGAUUAACA,0.0454 ± 0.009
17,UUCAGACUCACCUUCUCUGAGAGAUUAACA,0.472 ± 0.035
18,UAGUGACUCACCUUCUCUGACUGAUUAACA,0.00516 ± 0.0026
19,UUGACUGUCACCUACUCUGAGAGAUUAACA,0.689 ± 0.041
20,UAGUCUCGUCACCUUCUCUGAGAGAUUAACA,0.571 ± 0.025
21,AUCACUGUCACCUUUCUCUGAGAGAUUAACA,0.599 ± 0.034
22,UAGUGACUCACCUUCUCUGAGAGAAUAAGA,0.02 ± 0.0073
23,UUCACUGUACCUUCUCUGAGAGAUUAACA,0.712 ± 0.036
24,AUCUCUGUCACCUUGUCUGAGAGAUUAACA,0.394 ± 0.06
